Results reported in PubChem BioAssay AID528 (NMMLSC, 2006).
The whole screen tested about 24,000 compounds, of which fewer than 10 were called active. Not shown: some 9% with an inconclusive outcome.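 Rule for the calls: active = fluorescent ligand binding to cells raised by more than 40% of the manganese-induced maximum; inconclusive = compound's own fluorescence above 85% of the ligand control signal; inactive = the rest.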 A selection follows.

What follows are molecules tested against Integrin alpha-4 (Homo sapiens) (UniProt P13612) (assay: enhancers of LDV-FITC binding to VLA-4 integrin, primary screen, Jurkat cells, flow cytometry (AID 528;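 note: 0% = ligand binding without compound and 100% = manganese-stimulated maximal binding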)). Conditions: hits give high values, screened at 10 µM (by protocol).
Integrin alpha-4 (Homo sapiens), sequence (P13612 whole entry, looked up): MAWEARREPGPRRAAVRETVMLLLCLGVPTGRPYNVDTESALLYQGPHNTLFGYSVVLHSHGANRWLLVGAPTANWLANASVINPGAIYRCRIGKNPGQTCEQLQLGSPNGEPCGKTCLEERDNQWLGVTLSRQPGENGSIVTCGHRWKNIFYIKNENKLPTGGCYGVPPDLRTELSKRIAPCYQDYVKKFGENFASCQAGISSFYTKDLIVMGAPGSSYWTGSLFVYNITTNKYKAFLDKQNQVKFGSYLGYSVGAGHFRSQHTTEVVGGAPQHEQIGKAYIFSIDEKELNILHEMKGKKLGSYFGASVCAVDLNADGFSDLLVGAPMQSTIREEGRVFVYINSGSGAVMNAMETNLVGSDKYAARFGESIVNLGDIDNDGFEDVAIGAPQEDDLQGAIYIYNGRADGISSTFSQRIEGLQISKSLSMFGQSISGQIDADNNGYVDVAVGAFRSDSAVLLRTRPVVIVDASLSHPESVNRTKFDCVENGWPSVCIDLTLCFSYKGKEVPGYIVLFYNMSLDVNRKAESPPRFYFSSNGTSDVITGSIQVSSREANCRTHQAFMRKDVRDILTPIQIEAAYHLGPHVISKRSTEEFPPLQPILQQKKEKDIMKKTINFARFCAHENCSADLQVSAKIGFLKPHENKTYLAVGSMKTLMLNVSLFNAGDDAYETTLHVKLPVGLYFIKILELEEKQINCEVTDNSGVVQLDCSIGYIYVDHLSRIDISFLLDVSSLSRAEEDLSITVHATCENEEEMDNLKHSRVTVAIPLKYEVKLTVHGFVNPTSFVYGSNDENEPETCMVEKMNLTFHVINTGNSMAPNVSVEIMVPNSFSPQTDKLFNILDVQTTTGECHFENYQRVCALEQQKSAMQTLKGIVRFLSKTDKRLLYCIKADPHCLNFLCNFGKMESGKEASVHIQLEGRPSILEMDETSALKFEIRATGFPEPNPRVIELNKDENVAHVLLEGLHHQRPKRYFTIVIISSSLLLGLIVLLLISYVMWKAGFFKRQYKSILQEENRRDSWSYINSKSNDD

activation, inactive:
COC(=O)c1ccc(NC(=O)CSc2nnc(Cc3cccn3C)n2-c2ccc(F)cc2)cc1 -4%, Cc1noc(C)c1S(=O)(=O)N(CC(=O)Nc1ccc2c(c1)OCCO2)c1ccc(C(C)C)cc1 -8%, Cn1c(C(=O)N2CCC(C(N)=O)CC2)cc2c(=O)n(C)c3ccccc3c21 -1%, O=C(Nc1ccccc1C(=O)N1CCOCC1)C1CCC(=O)N1C1CCCC1 (centres undefined) 8%, CN1CCN(S(=O)(=O)c2ccc3[nH]cc(C(=O)O)c(=O)c3c2)CC1 2%, Cc1ccnc(N2C(=O)c3ccccc3C2Nc2ccc3c(c2)OCCO3)c1 (centres undefined) -5%, COCCCNC(=O)c1ccc(CNS(=O)(=O)c2ccc(NC(C)=O)cc2)cc1 -3.5%, Cc1nc(N2CCN(c3ncccn3)CC2)c2oc3ccccc3c2n1 -3.5%, CC(C)OCCCNC(=O)C1CC(=O)N(C2CCCCCCC2)C1 (centres undefined) -1%, Cc1ccc(S(=O)(=O)N2CCCC2CO)cc1 (centres undefined) 5%, COc1ccc(C(=O)NC(=O)CSc2nnc(-c3ccco3)n2-c2ccccc2)cc1 1.3%, Cc1ccccc1CN1CCN(C(=O)c2cccc(F)c2)CC1 4%, CC1CCN(Cc2nc3c(c(=O)n(C)c(=O)n3C)n2Cc2cccc3ccccc23)CC1 2%, CCOc1nc(OCC)nc(-n2cc(-c3ccccc3)nn2)n1 2%, FC(F)Oc1ccccc1C1CC(c2ccc(Br)s2)Nc2ncnn21 (centres undefined) 3%, Cc1cc(Nc2cccc(F)c2)n2ncnc2n1 -0.5%, O=C(c1ccco1)N1CCN(C(=O)c2ccc(COc3ccc(F)cc3)o2)CC1 0%, Cn1c(CNC(=O)C(C)(C)C)nc2ccccc21 -3%, Cc1cc(NS(=O)(=O)c2ccccc2)no1 5.5%, CCOC(=O)c1cn(CC(=O)Nc2ccc(C(C)C)cc2)nn1 -2%, Cc1cccc(C)c1NC(=O)N1CC=C(n2c(=O)[nH]c3ccccc32)CC1 0%, Cc1ccc(S(=O)(=O)n2nc(OC(=O)C(C)(C)C)cc2N)cc1 4%, CCOC(=O)c1c(C)c(C(=O)NCCc2ccc(S(N)(=O)=O)cc2)c(C)n1CC 16%, O=C(O)C1C2C=CC(C2)C1C(=O)N1CCN(CCO)CC1 (centres undefined) -2%, Cc1cnc(C(=O)OCC(=O)Nc2ccc(Cl)cc2Cl)cn1 3%, CCOC(=O)Cn1c(CN(Cc2ccccc2)Cc2ccccc2)nc2c1c(=O)[nH]c(=O)n2C -5%, O=S(=O)(O)CCN1CCOCC1 -6%, O=C(NC1CCCCC1)C1CCCN(S(=O)(=O)c2cccs2)C1 (centres undefined) -10.5%, COc1ccc(C(=O)NCc2cn3ccccc3n2)cc1 -2%, Cc1ccccc1NC(=O)Cc1nnc(SCC(=O)N2CCN(c3ccccc3)CC2)n1C 0.5%, CC(C)CCNC(=O)CCNS(=O)(=O)c1ccc(Cl)cc1 -2.7%, COc1ccccc1-c1c(C)nn2c(C)c(C(C)=O)cnc12 -2%, COc1cccc(OCC(O)CN2CCN(CCO)CC2)c1 (centres undefined) 3.3%, CCCC(=O)Nc1cccc(-c2cn3ccsc3n2)c1 3%, Cc1noc(C)c1S(=O)(=O)NCCc1ccc(S(N)(=O)=O)cc1 3%, CC(=O)N(CC1CCCO1)C1(C(=O)NC2CCCC2)CCCCC1 (centres undefined) 0%, COC(=O)c1ccc(CN(c2ccccc2OC)S(=O)(=O)c2cccs2)o1 -2%, O=C(CCS(=O)(=O)Cc1ccccc1F)NCCCN1CCCCC1 -2%, COc1ccc(CN2C(=O)CN=C2Nc2ccc(C)cc2C)cc1 6%, COc1cccc(N2C(=O)CC(N3CCN(S(=O)(=O)c4ccccc4)CC3)C2=O)c1 (centres undefined) -2%, CN(CCCNC(=O)CN1C(=O)CC(C)(C)S(=O)(=O)c2ccccc21)C1CCCCC1 6%, Cc1ccc(NC(=O)CCNS(=O)(=O)c2ccc3c(c2)oc(=O)n3C)cc1C 9%, O=C(COC(=O)c1ccccc1C(=O)c1ccccc1)c1ccco1 2.5%, CNC(=O)Nc1cc(C(C)(C)C)no1 -2%, Cc1cc(=O)n2nc(N3CCCC(C(=O)NCCC4=CCCCC4)C3)sc2n1 (centres undefined) -3%, CC(c1cccnc1)N(CCN(C)C)C(=O)Nc1ccc(Cl)c(Cl)c1 (centres undefined) -2%, CSc1sc(C)cc1C1C(C#N)=C(N)N(c2cccnc2)C2=C1C(=O)CCC2 (centres undefined) 0%, COc1ccc(C2C3=C(OC(C)=O)c4ccccc4C3=Nc3c2c(=O)n(C)c(=O)n3C)cc1 (centres undefined) -0.5%, COCCNC(=O)CN1C(=O)CSc2ncccc21 2.7%, CC(=O)Nc1ccc(S(=O)(=O)N2CCC(N(C)CCC(C)C)CC2)cc1 4%, CCOC(=O)N1CCC(NC(=O)COc2cc(=O)n(C)c3ccccc23)CC1 -3%, O=C(O)CCN1C(=O)CC2(CCCCC2)C1=O -1%, c1cc(-c2nn[nH]n2)ccc1CN1CCCCC1 1%, O=C(O)CSCNC(=O)CC12CC3CC(CC(C3)C1)C2 13%, CCC(C)NC(=O)C1CCC(=O)N1Cc1ccc(C)cc1 (centres undefined) 4%, O=c1c(-c2ccccc2)coc2c(CN3CCOCC3)c(O)ccc12 9.5%, Cc1noc(C)c1S(=O)(=O)N(CC(=O)NCc1ccc(Cl)cc1)c1ccc2c(c1)OCO2 3%, CC(C)C(=O)Nc1c(C(=O)c2ccc(F)cc2)oc2ccccc12 -2%, O=C(CCCCn1c(=O)[nH]c2ccccc2c1=O)NCc1ccc2c(c1)OCO2 10%, CCCC(=O)NC(C)C(c1cccs1)N1CCN(c2ccccc2)CC1 (centres undefined) -2%, Cn1cccc1C1(C(F)(F)F)NCCNC1=O (centres undefined) 1%, Cc1ccccc1CSc1nnc(Cn2c(=O)sc3ccccc32)n1C 4%, Nc1nonc1C(=O)NCCc1ccccc1 6%, CCOc1ccc(-c2nnc3ccc(SC)nn23)cc1 4%
